High-throughput results: PubChem BioAssay, National Center for Advancing Translational Sciences (NCATS)
The sample as a whole holds a higher share of hits than the screen did.
RECQ1 inh: qHTS Assay for Inhibitors of RecQ-Like Dna Helicase 1 (RECQ1) | ATP-dependent DNA helicase Q1 (Homo sapiens), P46063 | RECQ1 DNA unwinding, red fluorescence kinetic read | Potency, µM (top dose mostly 57.3 µM), without a hit: top-dose activity, negative = inhibition, actives largely listed as inhibitors | hit rate 0.54% among 240,000 | AID 2549, 2010;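 note: plate controls were vehicle for no effect and no enzyme for full effect; nearly all actives have a fitted effect of over 30% in size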
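RECQ1T1 50 nM; forked duplex (20 bp + 30-nt ss tails) 200 nM, ATP 2 mM final; pH 8.0, 2 mM MgCl2, 2.5 ug/ml poly(dI-dC); 15 min compound preincubation; discontinuous kinetic read over 2 h at RT.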
BLM inh: qHTS Assay for Inhibitors of Bloom's syndrome helicase (BLM) | RecQ-like DNA helicase BLM (Homo sapiens), P54132 | hit rate 0.2% among 350,000 | recombinant BLM DNA unwinding, fluorescence dequenching | Potency, µM (series often up to 56.1 µM), without a hit: top-dose activity change, negative = inhibition, hits mostly inhibitors;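 note: plate controls were vehicle for no effect and no enzyme for full effect; nearly all actives have a fitted effect of over 35% in size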
KDM4E inh: qHTS Assay for Inhibitors of Human Jumonji Domain Containing 2E (JMJD2E); Lysine-specific demethylase 4E (Homo sapiens), B2RXH2; Potency, µM (doses to about 57.1 µM), for inactives: at the top dose activity change, negative = inhibition, actives largely listed as inhibitors; JMJD2E catalytic domain, FDH-coupled NADH fluorescence (FDH is formaldehyde dehydrogenase); hit rate 1.6% among 230,000; active = well fitted inhibition curve with a large enough effect, not every such curve was filed as active; inconclusive = small, poorly fitted or top-dose-only effect, or another doubt; inactive = no such curve, though single readings can be large or run the other way;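 note: 0% = wells with enzyme and -100% = buffer wells without enzyme; nearly all actives have a fitted effect of over 50% in size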
L3MBTL1 block: qHTS Assay for the Inhibitors of L3MBTL1; Lethal(3)malignant brain tumor-like protein 1 (Homo sapiens), Q9Y468; AlphaScreen L3MBTL1–H3K9me1 peptide binding; Potency, µM (top dose mostly 57.1 µM), inactives show at the top dose activity, negative = inhibition, most hits filed as inhibitors; hit rate 0.66% among 230,000; note: nearly all actives have a fitted effect of over 60% in size
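Displacement of a biotinylated histone H3(1-15) peptide monomethylated at Lys9 (75 nM) from L3MBTL1 (50 nM) was measured by AlphaScreen after a 30 min room-temperature compound incubation; cefsulodin titration served as intraplate control.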
TDP1 block: qHTS Assay for Inhibitors of Tyrosyl-DNA Phosphodiesterase (TDP1); recombinant TDP1, AlphaScreen DNA substrate cleavage; Potency, µM (doses to about 130 µM), for inactives: at the top dose activity change, negative = inhibition, most hits filed as inhibitors; hit rate 0.28% among 350,000; note: nearly all actives have a fitted effect of over 40% in size
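Tdp1 1 nM final; 15 min RT w/ cpd; substrate 15 nM, 5 min; beads 10 ug/ml, 10 min; AlphaScreen read. Neg ctrl: no enzyme.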
APE1 inh: qHTS Assay for Inhibitors of the Human Apurinic/apyrimidinic Endonuclease 1 (APE1). DNA repair nuclease/redox regulator APEX1 (Homo sapiens), P27695. recombinant APE1, TAMRA/BHQ-2 abasic DNA cleavage fluorescence. Potency, µM (highest dose often 65.8 µM), inactives show at the highest dose activity change, negative = inhibition, actives largely listed as inhibitors. hit rate 0.35% among 350,000. AID 2517, 2012;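 note: plate controls were vehicle for no effect and reference inhibitor for full effect; nearly all actives have a fitted effect of over 55% in size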
Target sequence (P27695 whole entry, looked up): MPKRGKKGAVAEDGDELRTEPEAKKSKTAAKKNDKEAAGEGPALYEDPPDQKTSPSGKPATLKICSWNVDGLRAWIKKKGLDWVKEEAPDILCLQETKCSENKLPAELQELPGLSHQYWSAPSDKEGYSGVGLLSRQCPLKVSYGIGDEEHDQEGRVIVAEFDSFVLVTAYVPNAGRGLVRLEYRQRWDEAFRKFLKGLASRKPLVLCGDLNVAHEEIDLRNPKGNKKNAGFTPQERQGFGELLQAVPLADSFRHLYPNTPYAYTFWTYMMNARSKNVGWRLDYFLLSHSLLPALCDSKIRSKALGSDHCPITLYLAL
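Substrate: short duplex with […] THF abasic site, 5'-TAMRA and 3'-BHQ-2, 50 nM final. APE1 at 0.75 nM, preincubated 15 min RT with compound. Fluorescence increase from first to third read measured activity.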
Numbers without * were called inactive; i = inactive; ? = inconclusive; . = not tested or not shown; ! = a repeat was not active. Unless noted, calls come from the whole dose curve; as a rule, active = well fitted curve in the direction sought with a large enough effect; inconclusive = small, poorly fitted or top-dose-only effect, or another doubt; inactive = no such curve, though single readings can be large; an effect the other way counts as inactive or inconclusive. Unless noted, % is set by controls: 0 for no effect and ±100 for the full control effect; potency is the fitted concentration of half-maximal effect.

SMILES | RECQ1 inh | BLM inh | KDM4E inh | L3MBTL1 block | TDP1 block | APE1 inh
COc1cccc(/C=N/Nc2ncnc(Cl)c2N)c1O | -3.1% | -11.6% | 25.1µM* | 20µM* | 11.3% | -4.3%
O=S(=O)(Nc1c(S(=O)(=O)c2ccccc2)c2nc3ccccc3nc2n1C1CCCCC1)c1ccccc1 | -10.4% | 10µM* | ? | ? | -1.1% | 14.7%
O=C(CSc1nc(-c2ccc(F)cc2)nc2c1Cc1ccccc1O2)Nc1cccc(C(=O)O)c1 | ? | ? | -6.3% | ? | 3.98µM* | 2.99µM*
CCN1/C(=C/C=C/C=C/c2sc3ccccc3[n+]2CC)Sc2ccccc21 | ? | ? | 22.4µM* | ? | 2.9% | ?
CCN1C(=O)/C(=C/C=C2/CCCN2C)OC1=S | -6.9% | -0.8% | 11.2µM* | -12.4% | 4.8% | 3.3%
CSCCC(NS(=O)(=O)c1ccc(Cl)cc1)C(=O)O (stereo not given) | -0.3% | -3.4% | 6.1% | 30.3% | 1.2% | 2.0%
C=CCn1cccc(/C=C/C(=O)c2ccc(C(C)(C)C)cc2)c1=S | -16.7% | -10.7% | -5.9% | 28.2µM* | 7.9% | -3.1%
COc1ccc(N2CCN(C(=O)c3cc(S(=O)(=O)N4CCC(C)CC4)cn3C)CC2)cc1 | . | 2.5% | . | . | 5.3% | .
CC(NC(=O)CCCC1=NS(=O)(=O)c2ccccc2N1)c1ccccc1 (stereo not given) | . | 1.3% | . | . | 2.5% | .
COc1ccccc1CNC(=O)C1CCN(S(=O)(=O)c2ccc3[nH]c(=O)ccc3c2)CC1 | . | -0.3% | . | . | 0.0% | .
CC1CCN(C2=C(NS(=O)(=O)c3ccc(Cl)cc3)C(=O)c3ccccc3C2=O)CC1 | -9.6% | -10.3% | -8.5% | 15.8µM* | 11.0% | 11.1%
CSCCC(NC(=O)/C(=C\c1ccc(Cl)cc1)NC(=O)c1ccccc1)C(=O)O (stereo not given) | i | -1.0% | -2.0% | -5.0% | 0.0% | -5.7%
OC[C@H]1O[C@@H](O[C@H]2[C@H](O)[C@@H](O)[C@H](O)O[C@@H]2CO)[C@H](O)[C@@H](O)[C@@H]1O | . | . | . | . | . | -1.5%
Cc1cc(C(=O)NNC(=S)NC(=O)/C=C/c2ccccc2Cl)n[nH]1 | -2.0% | -10.9% | 7.94µM* | . | 10.5% | 2.2%
Cn1c2ccccc2c2cc(/C=N/NC(=O)c3cc(O)cc(O)c3)ccc21 | . | -21.6% | . | . | . | 13.4µM*
CCc1nn2c(=O)cc(COC(=O)c3ccccc3)nc2s1 | . | 1.2% | . | . | 4.5% | .
Nc1ccccc1C#CCCCCO | -15.7% | -0.6% | 20µM*! | 2.9% | 6.6% | 16.6%
COCCCn1c(SCC(=O)Nc2ccccc2OC)nc2c(sc3ccccc32)c1=O | . | -5.9% | . | . | 2.5% | .
O=C(O)c1ccc2c(ccc3nn(-c4ccc(/C=C/c5ccc(-n6nc7ccc8cc(C(=O)O)ccc8c7n6)cc5[S+](=O)([O-])[O-])c([S+](=O)([O-])[O-])c4)nc32)c1 | . | . | . | . | 2.51µM* | .
Cc1ccc2nc(/C(C#N)=C/c3ccc(O)c(O)c3)[nH]c2c1 | . | 20µM* | . | . | 7.8% | 6.4%
O=C(Cn1cc[n+](CC(=O)c2ccc(Cl)cc2Cl)c1)c1ccc(Cl)cc1Cl | -6.2% | 3.4% | 1.1% | -4.7% | -1.4% | 4.4%
